{
  "source": "PubChem BioAssay (NCI)",
  "note": "About 83,000 compounds went through this panel and 20% of them were active in at least one assay; those are over-represented in the sample as a whole.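 Results are percent growth after 48 hours of single-concentration exposure. 100 means growth as in untreated cells, lower positive values show inhibition; negative values down to -100 show cell death.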 A number with no mark means an inactive call. The source made the active and inactive calls.",
  "data": [
    {"test_system": "SK-MEL-2 melanoma", "test": "NCI-60 one-dose screen, 48 h (100 = growth as untreated, 0 = no growth, -100 = all killed)", "conditions": "10 µM unless noted", "procedure": "Growth inhibition of the SK-MEL-2 human tumor cell line is measured as a screen for anti-cancer activity. Cells are grown in 96 well plates and exposed to the test compound for 48 hours. Compounds are tested at a single concentration, which is 10^-5 M for most compounds. The reported endpoint is percent growth (GI% or GIPRCNT), where numbers from 0 - 100% represent growth inhibition, and numbers from -100% - 0 represent cell death. For example, a value of 40 represents 60% growth inhibition. A value of 0 means no net growth occurred over the course of the experiment. A value of -40 indicates 40% of cells at the beginning of the experiment died by the end of the experiment. A value of -100 means all cells are dead at the end of the experiment.\nNCI-60 Human Tumor Cell Lines Screen was performed using the standard one-dose NCI protocol, which is described in more detail at https://dtp.cancer.gov/discovery_development/nci-60/default.htm.\nCompounds with GIPRCNT values below 10 were considered active. Activity score was based on GIPRCNT using the following formula: […]\nScore is 0 for GIPRCNT values of 100 or above, 50 for GIPRCNT values of 0, and 100 for GIPRCNT values of -100.", "values": [
      {"smiles": "C=C(C)[C@@H]1CC[C@]2(C(=O)OC)CC[C@]3(C)[C@H](CC[C@@H]4[C@@]5(C)CC/C(=N\\OCCC(=NCCC#N)NOCCC#N)C(C)(C)[C@@H]5CC[C@]43C)[C@@H]12", "growth": "36.2% [100 µM]"},
      {"smiles": "CC[C@@](C)(NC(=O)[C@H](C)NC(=O)CCNC(=O)C(C)(C)NC(=O)[C@H](C)NC(=O)[C@@H]1CCCN1C(=O)[C@@](C)(CC)NC(=O)[C@H](Cc1ccccc1)NC(=O)C1CCCN1C(=O)C(C)(C)NC(=O)C1CCCN1C(=O)C(C)(C)NC(C)=O)C(=O)NCCC(=O)N[C@@H](CC(C)C)C(=O)NC(C)(C)C(=O)NCCC(=O)N[C@@H](CC(C)C)C(=O)NC(C)(C)C(=O)NC(C)(C)C(=O)N[C@@H](CC(C)C)C(=O)NCCC(=O)NCO", "note": "(stereo not given in full)", "growth": "-89% (active)"},
      {"smiles": "Cn1cc(-c2noc(C(=O)c3cn(C)c4ncccc34)n2)c2ccccc21", "growth": "107%"},
      {"smiles": "COc1ccc2nc3cc(Cl)ccc3c(Nc3ccc(O)cc3)c2c1", "growth": "110%"},
      {"smiles": "Clc1ccc(/C=N/Nc2nc3ccccc3s2)c(Cl)c1", "growth": "112%"},
      {"smiles": "COc1cc2c(c(OC)c1OC)-c1cc(I)c(O)cc1[C@@H](NC(C)=O)CC2", "growth": "53.4%"},
      {"smiles": "O=C(Nc1cc(-c2cccnc2)nc(NCCCN2CCOCC2)n1)c1cc(Br)cc(C(F)(F)F)c1", "growth": "81.3%"},
      {"smiles": "CCOc1ccc2sc(NS(=O)(=O)c3ccc(N)cc3)nc2c1", "growth": "109%"},
      {"smiles": "CCN(CC)CCCC(C)Nc1c2ccc(C)cc2nc2ccc(OC)cc12", "note": "(stereo not given)", "growth": "39.2%"},
      {"smiles": "CC1(C)CC[C@]2(C(N)=O)CC[C@]3(C)C(=CC[C@@H]4[C@@]5(C)C/C(=C/c6ccncc6)C(=O)C(C)(C)[C@@H]5CC[C@]43C)[C@@H]2C1", "growth": "-86% [100 µM] (active)"},
      {"smiles": "CC(C)OC(=O)Nc1cc(F)ccc1F", "growth": "112%"},
      {"smiles": "CSc1nc2sc3cc(Cl)c(Cl)cc3n2c(=N)c1C#N", "growth": "102%"},
      {"smiles": "C[n+]1cccc(NC(=O)c2ccc3ccc4ccc(C(=O)Nc5ccc[n+](C)c5)nc4c3n2)c1", "growth": "56.9%"},
      {"smiles": "CC1Cc2ccc(OCCN(C)C)cc2C1=O", "note": "(stereo not given)", "growth": "91.9%"},
      {"smiles": "Cn1c(=O)c(C#N)c(-c2ccco2)n2c(S(=O)(=O)Cc3ccccc3)nnc12", "growth": "58.5%"},
      {"smiles": "COCCCNc1nc(NC(=O)c2cc(Br)cc(C(F)(F)F)c2)cc(-c2cccnc2)n1", "growth": "80.6%"},
      {"smiles": "CC(=O)CC(=O)SC1=NCCS1", "growth": "131%"},
      {"smiles": "CCOC(=O)c1cnc2ccc(Br)cc2c1Nc1cccc(S(N)(=O)=O)c1", "growth": "109%"},
      {"smiles": "C#C[C@]1(O)CC[C@H]2[C@@H]3CC=C4c5nc(Nc6ccc(OC)cc6OC)sc5CC[C@]4(C)[C@H]3CC[C@@]21C", "growth": "-10.1% (active)"},
      {"smiles": "COc1ccc(C(C(=O)O)c2ccc(OC)cc2)cc1", "growth": "111%"},
      {"smiles": "CC(C)CSc1ncnc2nc[nH]c12", "growth": "107%"},
      {"smiles": "COc1ccc2c(c1)C(C)Cc1c(ncnc1-n1cnc3ccccc31)N2C", "note": "(stereo not given)", "growth": "44%"},
      {"smiles": "O=C1NC(=O)c2cc([N+](=O)[O-])cc3cccc1c23", "growth": "107%"},
      {"smiles": "CC[C@@H]1NC(=O)[C@@H]2CCCCN2C(=O)[C@@H]2CCCN2C(=O)[C@@H](NC(=O)[C@H](Cc2cc(F)cc(F)c2)NC(=O)Nc2ccc(C3CC3)cc2F)[C@H](C)OC(=O)[C@@H]2C[C@@H](C)CN2C1=O", "growth": "9.64% (active)"},
      {"smiles": "N#CC1C(=O)NC(c2ccccc2[N+](=O)[O-])c2sc3c(F)cccc3c21", "note": "(stereo not given)", "growth": "82.6%"},
      {"smiles": "CCc1ccc(NC(=O)N[C@@H](Cc2cc(F)cc(F)c2)C(=O)N[C@@H]2C(=O)N3C[C@H](O)C[C@H]3C(=O)N3CCOC[C@H]3C(=O)N[C@@H](C)C(=O)N3C[C@H](C)C[C@H]3C(=O)O[C@H]2C)cc1", "growth": "29%"},
      {"smiles": "CCn1cc(-c2[nH]c(=S)ncc2-c2ccc(Cl)cc2)c(-c2ccc(Br)cc2)n1", "growth": "72%"},
      {"smiles": "O=[N+]([O-])c1cccc(/C=C/c2ccc3ccccc3n2)c1", "growth": "68%"},
      {"smiles": "CN(C)Cc1ccc[nH]1", "growth": "93.5%"},
      {"smiles": "COc1ccc(-c2cc(-c3ccc(Cl)cc3)nc(NCCCCNc3ccnc4cc(Cl)ccc34)n2)cc1", "growth": "78%"},
      {"smiles": "O=C(Nc1ccc(CN2CCOCC2)c(C(F)(F)F)c1)c1nc2ccc3[nH]ncc3c2c2c1CCCC2", "growth": "103%"},
      {"smiles": "Nc1nc(Nc2ccccc2)c2ncn(Cc3ccc4c(c3)OCO4)c2n1", "growth": "12.2%"},
      {"smiles": "O=C1COCCN1c1ccc(Nc2nc(Cl)nc(N3CCOCC3)n2)cc1", "growth": "91.6%"},
      {"smiles": "COc1ncc(-c2ccc3nccc(C#CCCCCC(=O)NO)c3c2)cc1NS(=O)(=O)c1ccc(F)cc1F", "growth": "-60.7% (active)"},
      {"smiles": "CCCCCCCCCN(CCCCCCCCC)C(C)C(=O)c1ccc2cc(Br)c3ccccc3c2c1", "note": "(stereo not given)", "growth": "125%"},
      {"smiles": "Oc1cc(Nc2ccnc3cc(Cl)ccc23)c2ncccc2c1", "growth": "94.4%"},
      {"smiles": "Cc1nc(-c2ccccc2)sc1CC#N", "growth": "112%"},
      {"smiles": "CC1(C)CC(=O)c2c(ccc(C(=O)C[C@@H](N)CO)c2N)O1", "growth": "9.07% (active)"},
      {"smiles": "COc1ccc(C2CC(c3cc(OC)c(OC)c(OC)c3)=NN2C(C)=O)cc1OCC(=O)Nc1nc2ccc(C(F)(F)F)cc2s1", "note": "(stereo not given)", "growth": "92.3%"},
      {"smiles": "[2H]C1([2H])CCN(C(=O)C2CC2)c2cc(NS(=O)(=O)c3ccc(-c4cccc(C(N)=O)c4)cc3)ccc21", "growth": "7.75% (active)"}
    ]}
  ]
}
